A selection: hits, their analogues and other compounds. The true share with any hit is near 1.3%.
COUP-TFII inh – NR2F2 transcriptional activity inhibitors, primary screen, cell-based, luciferase reporter, HEK293T, luminescence | HEK293T NGFI-A luciferase reporter | COUP transcription factor 2 (Homo sapiens), P24468 | actives 0.7% (n = 370,000) | inhibition, % at 8.6 µM;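 active means inhibition above a per-plate cutoff, mean inhibition of test wells between control levels plus 3 SD, cut at about 38% in these data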;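 further: cells cotransfected with COUP-TFII expression vector driving the NGFI-A reporter; 0% = median of COUP-TF2 test wells and 100% = reporter-only cells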
SRC1 inh – SRC1 coactivator transcriptional activity inhibitors, primary screen, cell-based, luminescence; Nuclear receptor coactivator 1 (Homo sapiens), Q15788; HEK293 GAL4-SRC1 luciferase reporter; inhibition, % at 3.6 µM; actives 0.12% (n = 360,000);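 active means inhibition above the campaign mean plus 3 SD, with each screening campaign given its own cutoff, cut at about 60% in these data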;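 further: 0% = DMSO treated cells and 100% = gossypol at 36 µM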
NCOA3 inh – SRC3 coactivator transcriptional activity inhibitors, primary screen, cell-based, luminescence; actives 0.17% (n = 360,000); Nuclear receptor coactivator 3 (Homo sapiens), Q9Y6Q9; HEK293 GAL4-SRC3 luciferase reporter; inhibition, % at 3.6 µM;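 active means inhibition above a per-campaign cutoff, the mean of all compounds plus 3 SD, cut at about 60% in these data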;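 further: 0% = DMSO-treated cells and 100% = gossypol-treated cells at 36 µM; higher means less SRC3-driven luciferase light from the GAL4 reporter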
SRC2 inh – inhibition of GAL4-SRC2 driven luciferase reporter, primary screen, SRC2 inhibitor project, cell-based, luminescence. Nuclear receptor coactivator 2 (Homo sapiens), Q15596. HEK293 GAL4-SRC2 luciferase reporter. inhibition, % at 9 µM. actives 0.17% (n = 370,000). AID 651957, 2012;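 active means inhibition above the mean inhibition of all tested compounds plus 3 SD, set per campaign, cut at about 52% in these data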;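 further: 0% = DMSO treated cells and 100% = cells given Gossypol at 36 µM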
Target sequence (Q15596 whole entry, looked up, the tested form may be a part): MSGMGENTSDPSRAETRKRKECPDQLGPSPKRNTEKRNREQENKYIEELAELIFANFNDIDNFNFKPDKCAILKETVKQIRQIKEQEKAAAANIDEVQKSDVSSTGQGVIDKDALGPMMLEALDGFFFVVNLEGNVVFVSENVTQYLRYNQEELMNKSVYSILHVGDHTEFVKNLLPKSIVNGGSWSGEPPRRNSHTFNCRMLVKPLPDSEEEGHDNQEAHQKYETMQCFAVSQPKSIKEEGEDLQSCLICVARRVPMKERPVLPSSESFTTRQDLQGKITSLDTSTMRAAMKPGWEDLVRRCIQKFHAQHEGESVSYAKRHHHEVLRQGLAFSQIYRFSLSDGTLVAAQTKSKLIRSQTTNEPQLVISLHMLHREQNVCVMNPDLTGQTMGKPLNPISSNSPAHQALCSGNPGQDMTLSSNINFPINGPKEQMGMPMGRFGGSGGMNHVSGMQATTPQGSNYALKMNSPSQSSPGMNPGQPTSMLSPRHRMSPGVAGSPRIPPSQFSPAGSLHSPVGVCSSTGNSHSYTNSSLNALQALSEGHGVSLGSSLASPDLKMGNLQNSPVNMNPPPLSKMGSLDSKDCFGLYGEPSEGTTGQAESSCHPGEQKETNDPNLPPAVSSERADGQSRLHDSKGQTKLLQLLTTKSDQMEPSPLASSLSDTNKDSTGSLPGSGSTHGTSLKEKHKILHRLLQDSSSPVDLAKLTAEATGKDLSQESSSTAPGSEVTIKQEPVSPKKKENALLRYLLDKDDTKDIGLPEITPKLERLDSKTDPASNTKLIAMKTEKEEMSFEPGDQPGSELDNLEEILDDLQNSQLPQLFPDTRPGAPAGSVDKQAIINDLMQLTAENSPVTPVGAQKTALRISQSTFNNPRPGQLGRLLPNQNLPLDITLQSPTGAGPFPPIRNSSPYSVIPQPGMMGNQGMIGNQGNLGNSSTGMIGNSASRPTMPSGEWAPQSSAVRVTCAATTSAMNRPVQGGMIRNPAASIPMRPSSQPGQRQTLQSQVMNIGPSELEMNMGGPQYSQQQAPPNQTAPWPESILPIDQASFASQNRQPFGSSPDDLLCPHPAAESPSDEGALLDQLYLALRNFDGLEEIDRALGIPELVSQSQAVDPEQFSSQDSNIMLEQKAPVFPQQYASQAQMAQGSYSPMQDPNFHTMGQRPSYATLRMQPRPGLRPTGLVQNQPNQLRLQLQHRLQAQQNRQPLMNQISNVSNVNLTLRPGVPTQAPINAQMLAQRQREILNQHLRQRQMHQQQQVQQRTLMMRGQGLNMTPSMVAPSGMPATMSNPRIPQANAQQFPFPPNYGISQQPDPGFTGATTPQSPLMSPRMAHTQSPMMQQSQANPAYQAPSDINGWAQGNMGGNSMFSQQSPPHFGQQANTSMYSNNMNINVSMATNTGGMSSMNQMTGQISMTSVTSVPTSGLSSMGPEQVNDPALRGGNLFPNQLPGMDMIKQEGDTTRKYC
LRH-1 inv ag – LRH-1 (NR5A2) inverse agonists, primary screen, cell-based, luminescence, HEK293T, StAR-luciferase reporter; Nuclear receptor subfamily 5 group A member 2 (Homo sapiens), O00482; LRH-1 transfected, 24 h; inhibition, % at 3.6 µM; actives 0.13% (n = 360,000); AID 602396, 2012;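 active means inhibition above the mean inhibition of all tested compounds plus 3 SD, cut at about 73% in these data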;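 further: 0% = DMSO wells and 100% = reporter-only cells lacking LRH-1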
Gli-Sufu block – Gli-Sufu pathway antagonists, primary screen, luciferase luminescence, Sufu-KO-LIGHT cells, uHTS; Sufu-KO-LIGHT fibroblasts, Gli luciferase reporter luminescence; inhibition, % at 5 µM; actives 0.74% (n = 340,000);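 active means inhibition above about 55%, limit read from the data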;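 further: 0% = DMSO-treated cells and 100% = wells with medium but no cells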
Gli-Sufu confirm – Gli-SUFU pathway antagonists, confirmation, single concentration, luciferase luminescence, Sufu-KO-LIGHT cells. inhibition, % at 5 µM. Gli luciferase reporter. actives 40% (n = 2,500). shares compounds with Gli-Sufu block;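 active means mean inhibition at 5 µM reaching about 45%, limit read from the data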;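 further: plate controls were DMSO-treated cells for no effect and wells lacking cells for full effect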
Gli cytotox – cytotoxicity in Sufu-KO-LIGHT cells, confirmation, cytotoxicity control for Gli-SUFU antagonist project, cell-based, ATP luminescence, single concentration. shares compounds with Gli-Sufu block. cytotoxicity, % at 5 µM. actives 32% (n = 2,500);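 active means mean cytotoxicity at 5 µM above about 25%, limit read from the data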;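 further: cells exposed to compound overnight for roughly 16 to 18 hours; plate controls were DMSO wells with cells for no effect and medium without cells for full effect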
Wnt3a counter – Wnt3a reporter signal inhibition, confirmation, counter-screen for Gli-SUFU antagonist project, Wnt-LIGHT cells, luminescence, single concentration; shares compounds with Gli-Sufu block; Wnt3a-driven luciferase reporter; inhibition, % at 6.25 µM; actives 20% (n = 2,500);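 active means mean inhibition above about 25%, limit read from the data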
Numbers without * were called inactive; . = no result given.

SMILES | COUP-TFII inh | SRC1 inh | NCOA3 inh | SRC2 inh | LRH-1 inv ag | Gli-Sufu block | Gli-Sufu confirm | Gli cytotox | Wnt3a counter
C[C@H]1[C@@H](OC(=O)NCc2ccc(Cl)cc2)CC[C@@]23CCCN2C(=O)CCC[C@@H]13 | 2 | . | . | . | . | . | . | . | .
CN(c1cccnc1)c1ncnc2[nH]ncc12 | 26 | 18 | -1 | 24 | 9 | -2 | . | . | .
COc1cc(NC(=O)c2cc3c(C)nc4ccccc4c3o2)cc(OC)c1OC | -4 | 14 | 17 | -14 | 25 | 24 | . | . | .
Cc1cnccc1CN(C)Cc1nc(Cc2ccccc2Cl)no1 | 33 | 0 | 16 | 14 | 20 | 55* | 31 | 10 | -2
N#Cc1ccsc1NC(=O)CCN1CCN(C(c2ccccc2)c2ccccc2)CC1 | -2 | -22 | 21 | 28 | 0 | 53 | 21 | 0 | -17
CSc1nc(N2CCN(c3ccccc3)CC2)cc(N2CCN(c3ccccc3)CC2)n1 | -5 | -1 | -9 | -8 | 1 | -8 | . | . | .
Cc1cccc(CCN2C(N(C)C)=NC[C@@H]2CC(C)C)c1 | -6 | -18 | 15 | -51 | 16 | 54 | 56* | 16 | 17
COc1ccc(S(=O)(=O)N2CCOCC2)cc1NC(=O)c1ccncc1 | -2 | -29 | 3 | 8 | 5 | -1 | . | . | .
CCCC[C@@H]1CNC(=S)N1CC1CCCCC1 | -15 | -2 | 2 | -19 | -12 | 7 | . | . | .
Cc1ccc(C(=O)ONc2ccc(N=NC(=O)c3ccccc3O)cc2)cc1 | 7 | 2 | -9 | -10 | 15 | -16 | . | . | .
CCN(CC)CCn1nc2c3c(cccc3c1=O)-c1ccccc1-2 | -66 | 73* | -52 | -198 | 77* | 47 | . | . | .
COC(=O)C1CN(Cc2cn(Cc3ccc(Cl)cc3)nn2)CCS(=O)(=O)N1Cc1ccc(OC)cc1 (stereo not drawn) | 4 | . | . | 21 | . | . | . | . | .
COc1ccc(O)c(C(=O)c2cnc3c(c2)c(C)nn3CCO)c1 | -15 | -10 | -8 | -10 | -11 | -36 | . | . | .
Cc1cc(C)c(OCC(=O)Nc2ccc(S(=O)(=O)N3CCCC3)cc2)c(C)c1 | 23 | -2 | -20 | -10 | -6 | 98* | 20 | 25* | -23
CCCn1c(-c2cccs2)nc2c1c(=O)[nH]c(=O)n2Cc1ccccc1 | 8 | -1 | 11 | -1 | -8 | 12 | . | . | .
COc1cccc(NS(=O)(=O)c2ccc3c(c2)N(C(C)=O)CCS3)c1 | -1 | -1 | -1 | 9 | -3 | 12 | . | . | .
CCNc1ccc(C(=O)OC(C(=O)NC(N)=O)C(C)C)cc1[N+](=O)[O-] (stereo not drawn) | -3 | 6 | 13 | 12 | 2 | 59* | 22 | -8 | -6
COc1ccc(Sc2cccc(Cl)c2)c(C(=O)O)c1 | -1 | . | . | 7 | . | . | . | . | .
O=C1CC(c2ccc3c(c2)OCCO3)Oc2ccccc21 (stereo not drawn) | -14 | -44 | -88 | -81 | -77 | -49 | . | . | .
Cc1c(OCC(=O)C(C)(C)C)ccc2c3c(c(=O)oc12)CCCC3 | -19 | -10 | -42 | 8 | -25 | 62* | 27 | 7 | -50
O=S1(=O)c2ccc(Br)cc2OC2CCCC[C@@H]2N1Cc1ccccc1 (stereo partly drawn) | 0 | . | . | -5 | . | . | . | . | .
Cc1cccc(NC(=S)NNc2ncc(C(F)(F)F)cc2Cl)c1 | 32 | 6 | 14 | 50 | -6 | 3 | . | . | .
CC(=O)N1c2ccc(S(=O)(=O)N3CCC(C(=O)N4CCC(C)CC4)CC3)cc2CC1C (stereo not drawn) | 8 | -25 | 14 | -17 | -15 | 28 | . | . | .
CCCc1nnc(NC(=O)CCC(=O)N2CCN(Cc3cc(F)ccc3OC)CC2)s1 | 2 | 4 | 5 | 12 | 11 | 6 | . | . | .
N#Cc1c(N)[nH]c(C(=O)c2ccccc2)c1-c1ccc(Br)cc1 | 6 | . | . | -3 | . | . | . | . | .
SMILES | COUP-TFII inh | SRC1 inh | NCOA3 inh | SRC2 inh | LRH-1 inv ag | Gli-Sufu block | Gli-Sufu confirm | Gli cytotox | Wnt3a counter
COc1cc2[nH]c(=O)n(Cc3ccccc3Cl)c(=O)c2cc1OC | 2 | 17 | 16 | 6 | 6 | 55 | 31 | 6 | 10
COc1ccc(OCC(=O)NC2CCCN(Cc3ccc(Cl)cc3)C2)cc1 (stereo not drawn) | -2 | 9 | 8 | 1 | 19 | 52 | 33 | 2 | -50
Cc1cc(C(=O)N/N=C2/CC(C)CC(C)(C)C2)c(C)o1 (stereo not drawn) | -31 | -38 | -19 | -13 | -69 | 52 | 22 | 22 | -2
Cc1ccc(C2C(C#N)=C(N)N(c3cccnc3)C3=C2C(=O)CCC3)s1 (stereo not drawn) | 2 | -41 | 1 | -66 | -24 | 60* | 29 | 3 | -4
CCCCNS(=O)(=O)c1ccc(S(=O)(=O)NCc2ccncc2)cc1 | 33 | -26 | 34 | 27 | 26 | 57* | 59* | 37* | 23
CCCCC(=O)NC(c1ccc(Cl)cc1Cl)c1ccc2cccnc2c1O (stereo not drawn) | 12 | 55 | 46 | 41 | 68 | 86* | 83* | 34* | 82*
O=C(Nc1cc(Cl)ccc1Cl)C1Cc2ccccc2O/C1=N\O (stereo not drawn) | -18 | -48 | -7 | 15 | 19 | 2 | . | . | .
CC(C)c1ccc(OC[C@@H](O)CN2CCC(C(O)(c3ccccc3)c3ccccc3)CC2)cc1 | 27 | . | . | -14 | . | . | . | . | .
Cc1nn(-c2ccccc2)c2sc(C(=O)N3CCN(Cc4ccccc4)CC3)cc12 | -21 | . | . | 17 | . | . | . | . | .
COCC(=O)N1CCN(C(=O)C(=O)c2cccc(C(F)(F)F)c2)CC1 | -16 | . | . | 20 | . | . | . | . | .
